PubChem BioAssay (EPA / NIEHS)
Activity calls are given as the source filed them. The calls were made as follows: active = hit-call score of the fitted dose curve at least 0.9, where 1 is the maximum; inactive = score below 0.9.

Legend:
Conditions in all cases: mRNA level, 48 h; actives raise or lower the signal
[1] = read-out: Alkaline Phosphatase, Placental (ALPP) gene, ALPP (gene 250); test: LTEA_HepaRG_ALPP: Life Technologies and Expression Analysis (LTEA) Assay for Alkaline Phosphatase, Placental (ALPP) gene using HepaRG (AID 2283468)
Outline: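 Using human liver HepaRG cells, chemicals are tested in duplicate over 48 h at half-log concentrations topping at 100 uM; phenobarbital 1 mM serves as induction control. ALPP mRNA change by qRT-PCR, bidirectional fit against vehicle.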

[2] = read-out: Bcl-2 (BAD) gene, BAD (gene 572); test: LTEA_HepaRG_BAD: Life Technologies and Expression Analysis (LTEA) Assay for Bcl-2 (BAD) gene using HepaRG (AID 2283469)
Outline: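 Activity values reflect up- or down-regulation of BAD mRNA in human HepaRG hepatic cells treated 48 h in serum-free medium, with eight-point half-log dosing capped at 100 uM and 0.5% DMSO vehicle.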

[3] = read-out: Bcl-2 (BAX) gene, BAX (gene 581); test: LTEA_HepaRG_BAX: Life Technologies and Expression Analysis (LTEA) Assay for Bcl-2 (BAX) gene using HepaRG (AID 2283470)
Outline: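 Human HepaRG cells treated in duplicate for 48 h across eight concentrations (max 100 uM, 0.5% DMSO); BAX expression measured by qRT-PCR.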

[4] = read-out: adenosine kinase (ADK) gene, ADK (gene 132); test: LTEA_HepaRG_ADK: Life Technologies and Expression Analysis (LTEA) Assay for adenosine kinase (ADK) gene using HepaRG (AID 2283471)
Outline: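 HepaRG (human liver), 48 h chemical exposure, 8-pt half-log series, top 100 uM, 0.5% DMSO vehicle. Readout: ADK mRNA by qRT-PCR vs housekeeping genes; bidirectional curve fit relative to DMSO baseline.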

[5] = read-out: Alpha-fetoprotein (AFP) gene, AFP (gene 174); test: LTEA_HepaRG_AFP: Life Technologies and Expression Analysis (LTEA) Assay for Alpha-fetoprotein (AFP) gene using HepaRG (AID 2283472);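 as to AC50: AFP transcript by TaqMan qRT-PCR normalized to ACTB GAPDH and POLR2A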
Outline: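 Measures AFP mRNA change in HepaRG after 48 h chemical exposure (8 half-log concentrations, highest 100 uM, 0.5% DMSO). Fold change relative to DMSO, fitted in both directions.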

BCL2L11 (gene 10018) = test: LTEA_HepaRG_BCL2L11: Life Technologies and Expression Analysis (LTEA) Assay for Bcl-2 (BCL2L11) gene using HepaRG (AID 2283473)
Outline: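 Human hepatic HepaRG cultures are treated 48 h with test chemicals (maximum 100 uM, 0.5% DMSO vehicle). Expression of BCL2L11 is measured by qRT-PCR against ACTB, GAPDH and POLR2A, with activity in either direction scored relative to vehicle.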

[6] = read-out: Apolipoprotein A-V (APOA5) gene, APOA5 (gene 116519); test: LTEA_HepaRG_APOA5: Life Technologies and Expression Analysis (LTEA) Assay for Apolipoprotein A-V (APOA5) gene using HepaRG (AID 2283474)
Outline: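 Concentration-response of APOA5 expression in HepaRG: eight half-log doses to 100 uM, 48 h, qRT-PCR normalized to ACTB/GAPDH/POLR2A, bidirectional fitting with 0.5% DMSO as baseline.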

[7] = read-out: Apoptosis regulator Bcl-2 (Homo sapiens) (UniProt P10415); test: LTEA_HepaRG_BCL2: Life Technologies and Expression Analysis (LTEA) Assay for Bcl-2 gene using HepaRG (AID 2283475);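 also: BCL2 transcript by TaqMan qRT-PCR normalised to ACTB GAPDH and POLR2A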
Outline: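 Each chemical was tested in duplicate on HepaRG cultures held in serum-free induction medium for 48 h, highest concentration 100 uM with half-log dilutions. Transcript levels came from multiplexed qRT-PCR, normalised to housekeeping genes; activity was scored in either direction relative to DMSO.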

[8] = read-out: Bcl-2 (BID) gene, BID (gene 637); test: LTEA_HepaRG_BID: Life Technologies and Expression Analysis (LTEA) Assay for Bcl-2 (BID) gene using HepaRG (AID 2283476)
Outline: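 Assay used HepaRG hepatic cells treated 48 h in serum-free medium with half-log dilutions from 100 uM. Endpoint: BID mRNA, qRT-PCR, normalized to ACTB/GAPDH/POLR2A.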

Caspase-3 (Homo sapiens) = Caspase-3 (Homo sapiens) (UniProt P42574); test: LTEA_HepaRG_CASP3: Life Technologies and Expression Analysis (LTEA) Assay for cysteine-aspartic acid protease (CASP3) using HepaRG (AID 2283477)
Outline: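 Transcript-level assay: CASP3 mRNA in human HepaRG after 48 h treatment, eight half-log concentrations from 100 uM in 0.5% DMSO, quantified by qRT-PCR.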

[9] = read-out: Cytochrome P450 (CYP24A1), CYP24A1 (gene 1591); test: LTEA_HepaRG_CYP24A1: Life Technologies and Expression Analysis (LTEA) Assay for Cytochrome P450 (CYP24A1) using HepaRG (AID 2283478)
Outline: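 Gene expression of CYP24A1 by TaqMan qRT-PCR in HepaRG after 48 h treatment, highest concentration 100 uM; activity fitted in both directions relative to DMSO vehicle.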

[10] = read-out: Cytochrome P450 (CYP1A2), CYP1A2 (gene 1544); test: LTEA_HepaRG_CYP1A2: Life Technologies and Expression Analysis (LTEA) Assay for Cytochrome P450 (CYP1A2) using HepaRG (AID 2283479);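 also: TaqMan qRT-PCR transcript level normalized to ACTB GAPDH and POLR2A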
Outline: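 In duplicate wells, HepaRG cultures maintained in 0.5% DMSO were treated 48 h across an 8-point, half-log series topping at 100 uM; phenobarbital (1 mM) served as induction control. Expression was read by qRT-PCR.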

[11] = read-out: cysteine-aspartic acid protease (CASP8), CASP8 (gene 841); test: LTEA_HepaRG_CASP8: Life Technologies and Expression Analysis (LTEA) Assay for cysteine-aspartic acid protease (CASP8) using HepaRG (AID 2283480)
Outline: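 Concentration-response in duplicate up to 100 uM (half-log steps, 0.5% DMSO) on differentiated HepaRG cultures for 48 h. Expression change of CASP8 mRNA is determined by TaqMan qRT-PCR with housekeeping-gene normalization.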

[12] = read-out: Cytochrome P450 (CYP2B6), CYP2B6 (gene 1555); test: LTEA_HepaRG_CYP2B6: Life Technologies and Expression Analysis (LTEA) Assay for Cytochrome P450 (CYP2B6) using HepaRG (AID 2283481)
Outline: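 Human HepaRG, 48 h dosing, 0.5% DMSO vehicle, top dose 100 uM. CYP2B6 transcript by qRT-PCR, housekeeping-normalized, bidirectional curve fit.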

[13] = read-out: Cytochrome P450 2C19 (Homo sapiens) (UniProt P33261); test: LTEA_HepaRG_CYP2C19: Life Technologies and Expression Analysis (LTEA) Assay for CYP2C19 using HepaRG (AID 2283482)
Outline: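 Endpoint: CYP2C19 mRNA change, bidirectional fit vs 0.5% DMSO. Cells: HepaRG, 48 h exposure, eight-point series topping at 100 uM. Quantitation: qRT-PCR normalized to ACTB, GAPDH, POLR2A.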

CYP2C8 (gene 1558) = test: LTEA_HepaRG_CYP2C8: Life Technologies and Expression Analysis (LTEA) Assay for CYP2C8 using HepaRG (AID 2283483)
Outline: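 This is a transcriptional endpoint in HepaRG cultures: 48 h exposure, highest concentration 100 uM. CYP2C8 mRNA is quantified by TaqMan qRT-PCR.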

CYP2C9 (gene 1559) = test: LTEA_HepaRG_CYP2C9: Life Technologies and Expression Analysis (LTEA) Assay for CYP2C9 using HepaRG (AID 2283484)
Outline: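 Eight-point concentration-response (highest 100 uM, half-log dilutions) in HepaRG cells for 48 h; CYP2C9 expression by qRT-PCR normalized to ACTB, GAPDH, POLR2A. Bidirectional fit, DMSO baseline.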

CYP2E1 (gene 1571) = test: LTEA_HepaRG_CYP2E1: Life Technologies and Expression Analysis (LTEA) Assay for CYP2E1 using HepaRG (AID 2283485)
Outline: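 Assay uses 48 h exposure of HepaRG hepatic cells, eight concentrations to 100 uM. Expression of CYP2E1 is quantified by TaqMan qRT-PCR with ACTB, GAPDH and POLR2A normalization; curves fitted in both directions relative to vehicle.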

[14] = read-out: Peroxisomal acyl-coenzyme A oxidase 1 (ACOX1) gene, ACOX1 (gene 51); test: LTEA_HepaRG_ACOX1: Life Technologies and Expression Analysis (LTEA) Assay for Peroxisomal acyl-coenzyme A oxidase 1 (ACOX1) gene using HepaRG (AID 2283467)
Outline: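 Human HepaRG hepatic cultures, 48 h treatment with test chemicals up to 100 uM. ACOX1 expression read by qRT-PCR relative to 0.5% DMSO vehicle.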

Measured: AC50

Sequence of Caspase-3 (Homo sapiens) (P42574 whole entry, looked up): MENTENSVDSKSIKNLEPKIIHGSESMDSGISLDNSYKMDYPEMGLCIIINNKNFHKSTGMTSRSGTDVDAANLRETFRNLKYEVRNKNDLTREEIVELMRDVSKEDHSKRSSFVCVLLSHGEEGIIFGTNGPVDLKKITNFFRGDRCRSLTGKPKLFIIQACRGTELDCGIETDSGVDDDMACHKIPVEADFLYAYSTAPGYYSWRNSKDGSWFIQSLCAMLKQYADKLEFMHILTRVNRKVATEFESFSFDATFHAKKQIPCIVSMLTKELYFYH
Sequence of Apoptosis regulator Bcl-2 (Homo sapiens) (P10415 whole entry, looked up): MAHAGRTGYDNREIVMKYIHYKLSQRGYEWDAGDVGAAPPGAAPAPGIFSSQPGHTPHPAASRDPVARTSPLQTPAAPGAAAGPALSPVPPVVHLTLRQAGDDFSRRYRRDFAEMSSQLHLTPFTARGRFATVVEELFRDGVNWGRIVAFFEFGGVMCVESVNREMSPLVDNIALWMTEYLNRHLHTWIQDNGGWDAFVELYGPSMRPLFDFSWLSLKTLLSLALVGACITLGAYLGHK
Sequence of Cytochrome P450 2C19 (Homo sapiens) (P33261 whole entry, looked up): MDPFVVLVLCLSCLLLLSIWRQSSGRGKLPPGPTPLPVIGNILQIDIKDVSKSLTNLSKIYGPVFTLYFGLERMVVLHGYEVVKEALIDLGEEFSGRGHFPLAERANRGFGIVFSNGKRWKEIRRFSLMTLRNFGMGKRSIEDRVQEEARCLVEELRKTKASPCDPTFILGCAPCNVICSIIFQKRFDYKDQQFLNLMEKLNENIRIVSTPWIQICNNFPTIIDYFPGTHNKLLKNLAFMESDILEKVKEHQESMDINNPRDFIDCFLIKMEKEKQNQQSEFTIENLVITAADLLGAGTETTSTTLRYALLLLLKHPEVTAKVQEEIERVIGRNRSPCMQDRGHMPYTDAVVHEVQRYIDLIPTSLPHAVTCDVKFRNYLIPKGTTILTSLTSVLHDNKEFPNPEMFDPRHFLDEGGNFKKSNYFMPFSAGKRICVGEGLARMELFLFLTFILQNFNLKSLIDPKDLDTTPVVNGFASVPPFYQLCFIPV

COP(=S)(OC)SCN1C(=O)c2ccccc2C1=O
active: [10] 22.3 µM | [12] 50 µM
not listed: [14]
inactive: all other assays above

CC(C)(O)c1cnn2c(-c3ccc(F)c(-c4c(F)cccc4C#N)c3)cnc2n1
active: [5] 12.7 µM | [10] 29.7 µM | [12] 0.705 µM | [13] 0.365 µM | CYP2C9 (gene 1559) 0.291 µM | CYP2E1 (gene 1571) 4.43 µM
not listed: CYP2C8 (gene 1558) | [14]
inactive: all other assays above

Nc1ccc(Cl)cc1N
inactive: [1] | [2] | [4] | [8] | Caspase-3 (Homo sapiens) | [11]
active: [3] 13.2 µM | [5] 22.5 µM | BCL2L11 (gene 10018) 18.9 µM | [6] 16.2 µM | [7] 28.8 µM | [10] 0.811 µM | [12] 21.6 µM | [13] 28.6 µM | CYP2C8 (gene 1558) 25.1 µM | CYP2C9 (gene 1559) 24.6 µM | CYP2E1 (gene 1571) 19.5 µM

COC(=O)Nc1nc2ccccc2[nH]1
active: [12] 3.97 µM
not listed: [3] | [9] | [10] | CYP2C8 (gene 1558)
inactive: all other assays above

c1ccc(N=Nc2ccccc2)cc1
not listed: [10] | [14]
inactive: all other assays above

O=P(OCCCl)(OCCCl)OCCCl
active: [3] 9.92 µM | [12] 10.2 µM | CYP2E1 (gene 1571) 25.7 µM
not listed: [10] | CYP2C8 (gene 1558) | [14]
inactive: all other assays above
